Results as given in paper PMC11006913.
Residue numbers refer to the chain shown, from its start.

Tests used:
Test in all cases: PBM; 200 nM protein, PBS
Settings in all cases: dsDNA, one strand shown
[1] = target: T1, NKX2-4 (Homo sapiens, UniProt Q9H2Z4 175-261, P217L)
T1 sequence: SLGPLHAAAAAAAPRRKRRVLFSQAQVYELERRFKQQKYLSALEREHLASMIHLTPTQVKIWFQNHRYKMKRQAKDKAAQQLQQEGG

[2] = target: HOXB9 (Homo sapiens, UniProt P17482 171-250, T197M)
[3] = target: T2, NKX2-4 (Homo sapiens, UniProt Q9H2Z4 175-261, T231S)
T2 sequence: T1 sequence with L43P, T57S

[4] = target: T3, NKX2-4 (Homo sapiens, UniProt Q9H2Z4 175-261)
T3 sequence: T1 sequence with L43P

[5] = target: HOXB9 (Homo sapiens, UniProt P17482 171-250)
[6] = target: T4, NKX2-4 (Homo sapiens, UniProt Q9H2Z4 175-261, R246Q)
T4 sequence: T1 sequence with L43P, R72Q

[7] = target: HOXB9 (Homo sapiens, UniProt P17482 171-250, R186Q)
[8] = target: HOXA4 (Homo sapiens, UniProt Q00056 201-287, W262R)
[9] = target: HOXA4 (Homo sapiens, UniProt Q00056 201-287, R217L)
[10] = target: HOXA4 (Homo sapiens, UniProt Q00056 201-287)
[11] = target: HOXA4 (Homo sapiens, UniProt Q00056 201-287, W262F)
[12] = target: CRX (Homo sapiens, UniProt O43186 26-111)
[13] = target: PITX2 (Homo sapiens, UniProt Q99697 72-157)
[14] = target: CRX (Homo sapiens, UniProt O43186 26-111, R41L)
[15] = target: CRX (Homo sapiens, UniProt O43186 26-111, E42D)
CRX (Homo sapiens, UniProt O43186 26-111, E42D), sequence (O43186 26-111 E42D): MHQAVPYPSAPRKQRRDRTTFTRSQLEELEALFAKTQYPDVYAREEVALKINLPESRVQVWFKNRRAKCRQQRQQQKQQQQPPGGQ

CRX (Homo sapiens, UniProt O43186 26-111), sequence (O43186 26-111): as the sequence (O43186 26-111 E42D) above, with D17E counted along it
CRX (Homo sapiens, UniProt O43186 26-111, R41L), sequence (O43186 26-111 R41L): as the sequence (O43186 26-111 E42D) above, with R16L, D17E counted along it
HOXB9 (Homo sapiens, UniProt P17482 171-250, R186Q), sequence (P17482 171-250 R186Q): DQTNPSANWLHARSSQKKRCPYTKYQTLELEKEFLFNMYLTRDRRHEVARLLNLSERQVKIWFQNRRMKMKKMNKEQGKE
HOXA4 (Homo sapiens, UniProt Q00056 201-287, R217L), sequence (Q00056 201-287 R217L): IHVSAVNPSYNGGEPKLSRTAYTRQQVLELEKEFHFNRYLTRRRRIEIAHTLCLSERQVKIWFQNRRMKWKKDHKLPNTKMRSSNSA
HOXA4 (Homo sapiens, UniProt Q00056 201-287, W262F), sequence (Q00056 201-287 W262F): as the sequence (Q00056 201-287 R217L) above, with L17R, W62F counted along it
HOXA4 (Homo sapiens, UniProt Q00056 201-287, W262R), sequence (Q00056 201-287 W262R): as the sequence (Q00056 201-287 R217L) above, with L17R, W62R counted along it
HOXA4 (Homo sapiens, UniProt Q00056 201-287), sequence (Q00056 201-287): as the sequence (Q00056 201-287 R217L) above, with L17R counted along it
HOXB9 (Homo sapiens, UniProt P17482 171-250), sequence (P17482 171-250): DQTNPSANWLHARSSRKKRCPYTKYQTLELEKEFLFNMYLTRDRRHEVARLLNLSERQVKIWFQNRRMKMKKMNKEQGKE
HOXB9 (Homo sapiens, UniProt P17482 171-250, T197M), sequence (P17482 171-250 T197M): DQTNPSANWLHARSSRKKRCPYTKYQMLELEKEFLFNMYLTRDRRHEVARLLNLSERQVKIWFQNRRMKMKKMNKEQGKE

**Q.** CTGGGGGC was tested. Which binding signal [1] did it give?
**A.** 9.39 upbm affinity estimate (log intensity, higher = more binding, comparable within an allelic series)

**Q.** What about the binding signal [2] of the same sequence?
**A.** 8.38 upbm affinity estimate (log intensity, higher = more binding, comparable within an allelic series)

**Q.** And the binding signal [3]?
**A.** 9.45 upbm affinity estimate (log intensity, higher = more binding, comparable within an allelic series)

**Q.** And the binding signal [4]?
**A.** 9.5 upbm affinity estimate (log intensity, higher = more binding, comparable within an allelic series)

**Q.** What about the binding signal [5] of the same sequence?
**A.** 8.3 upbm affinity estimate (log intensity, higher = more binding, comparable within an allelic series)

**Q.** What about the binding signal [6] of the same sequence?
**A.** 9.37 upbm affinity estimate (log intensity, higher = more binding, comparable within an allelic series)

**Q.** And the binding signal [7]?
**A.** 8.44 upbm affinity estimate (log intensity, higher = more binding, comparable within an allelic series)

**Q.** Which results are given for CAGTCCCG?
**A.** binding signal [1]: 9.58 upbm affinity estimate (log intensity, higher = more binding, comparable within an allelic series); binding signal [8]: 9.96 upbm affinity estimate (log intensity, higher = more binding, comparable within an allelic series); binding signal [3]: 9.49 upbm affinity estimate (log intensity, higher = more binding, comparable within an allelic series); binding signal [4]: 9.67 upbm affinity estimate (log intensity, higher = more binding, comparable within an allelic series); binding signal [9]: 9.95 upbm affinity estimate (log intensity, higher = more binding, comparable within an allelic series); binding signal [10]: 9.91 upbm affinity estimate (log intensity, higher = more binding, comparable within an allelic series); binding signal [6]: 9.57 upbm affinity estimate (log intensity, higher = more binding, comparable within an allelic series); binding signal [11]: 10 upbm affinity estimate (log intensity, higher = more binding, comparable within an allelic series)

**Q.** Which binding signal [12] does the source give for AGATTAAC here?
**A.** 12.9 upbm affinity estimate (log intensity, higher = more binding, comparable within an allelic series)

**Q.** What about the binding signal [13] of the same sequence?
**A.** 12.7 upbm affinity estimate (log intensity, higher = more binding, comparable within an allelic series)

**Q.** And the binding signal [14]?
**A.** 12.6 upbm affinity estimate (log intensity, higher = more binding, comparable within an allelic series)

**Q.** GCTTAAGC was tested. Which binding signal [12] did it give?
**A.** 12.8 upbm affinity estimate (log intensity, higher = more binding, comparable within an allelic series)

**Q.** And the binding signal [15]?
**A.** 12.7 upbm affinity estimate (log intensity, higher = more binding, comparable within an allelic series)

**Q.** And the binding signal [14]?
**A.** 11.7 upbm affinity estimate (log intensity, higher = more binding, comparable within an allelic series)

**Q.** How did the binding signal [12] turn out when AAGTATAA was run?
**A.** 10.6 upbm affinity estimate (log intensity, higher = more binding, comparable within an allelic series)

**Q.** And the binding signal [15]?
**A.** 10.5 upbm affinity estimate (log intensity, higher = more binding, comparable within an allelic series)

**Q.** What about the binding signal [14] of the same sequence?
**A.** 10.2 upbm affinity estimate (log intensity, higher = more binding, comparable within an allelic series)

**Q.** Which binding signal [12] does the source give for CAGGAACG here?
**A.** 8.49 upbm affinity estimate (log intensity, higher = more binding, comparable within an allelic series)

**Q.** What about the binding signal [15] of the same sequence?
**A.** 8.54 upbm affinity estimate (log intensity, higher = more binding, comparable within an allelic series)

**Q.** And the binding signal [14]?
**A.** 8.36 upbm affinity estimate (log intensity, higher = more binding, comparable within an allelic series)

**Q.** With CGAGCACG as the sequence, how does the binding signal [12] read?
**A.** 8.2 upbm affinity estimate (log intensity, higher = more binding, comparable within an allelic series)

**Q.** And the binding signal [15]?
**A.** 8.12 upbm affinity estimate (log intensity, higher = more binding, comparable within an allelic series)

**Q.** What about the binding signal [14] of the same sequence?
**A.** 8.16 upbm affinity estimate (log intensity, higher = more binding, comparable within an allelic series)
